From a collection of fitness landscapes (doi:10.1126/science.1257360) come the findings set out here.

In all, about 140,000 sequences were measured (“enrichment ratio after two sorts for PhoP signalling”: median about 0, highest 2% from about 11 on). Shown is part of a subset that was picked to be rich in the highest values.

B1: PhoQ; a variant is named by its letters at X, in order, P23837 (parent)
chain: MKKLLRLFFPLSLRVRFLLATAAVVLVLSLAYGMVALIGYSVSFDKTTFRLLRGESNLFYTLAKWENNKLHVELPENIDKQSPTMTLIYDENGQLLWAQRDVPWLMKMIQPDWLKSNGFHEIEADVNDTSLLLSGDHSIQQQLQEVREDDDDAEMTHSVAVNVYPATSRMPKLTIVVVDTIPVELKSSYMVWSWFIYVLSANLLLVIPLLWVAAWWSLRPIEALAKEVRELEEHNRELLNPATTRELTSLVRNLNRLLKSERERYDKYRTTLTDLTHSLKTPLXXLQXXLRSLRSEKMSVSDAEPVMLEQISRISQQIGYYLHRASMRGGTLLSRELHPVAPLLDNLTSALNKVYQRKGVNISLDISPEISFVGEQNDFVEVMGNVLDNACKYCLEFVEISARQTDEHLYIVVEDDGPGIPLSKREVIFDRGQRVDTLRPGQGVGLAVAREITEQYEGKIVAGESMLGGARMEVIFGRQHSAPKDE

The experiment covers variants of B1. In words: enrichment ratio after two sorts for PhoP signalling (ratio (wild type AVST 3.29)); higher = more functional. To be noted: with PhoP (E. coli).
As to RIQD, the enrichment ratio is not above 0.25.
The same measure for APKL: not above 0.25; for KTLD: not above 0.25; for QTQN: not above 0.25.
For the variant LCCT, the enrichment ratio is not above 0.25.
For EDCL, the enrichment ratio was not above 0.25.
With KEMG, the enrichment ratio is not above 0.25.
The figure for SGQL is 12; for QEQL it is not above 0.25; for STQL it is 17.1.
As to SIQL, the enrichment ratio was found to be 13.1.
Turning to NIQL, the enrichment ratio is not above 0.25.
As for SLQL, the enrichment ratio was 5.85.
On to YTQL, for which the enrichment ratio was not above 0.25.
With SQQL, the enrichment ratio came to 2.28.
Regarding SAQL, the enrichment ratio is 9.87.
SMQL: the enrichment ratio is 12.1.
Consider KYQL, for which the enrichment ratio was not above 0.25.
Regarding QLRC, the enrichment ratio is not above 0.25.
The figure for KRKR is not above 0.25; for YDDH it is not above 0.25; for EAQW it is not above 0.25.
Consider TNTD, for which the enrichment ratio was not above 0.25.
On to TNIC, for which the enrichment ratio was not above 0.25.
TNTC: the enrichment ratio was determined as 11.6.
Consider TNNK, for which the enrichment ratio was not above 0.25.
The figure for TNTA is 10.1.
For TNTK, the enrichment ratio is not above 0.25.
Regarding TNTI, the enrichment ratio worked out at 15.8.
For TNTH, the enrichment ratio stood at 1.01.
Turning to TNTS, the enrichment ratio was found to be 13.4.
On to WEHT, for which the enrichment ratio is not above 0.25.
For FCPF, the enrichment ratio is not above 0.25.
For the variant IDMQ, the enrichment ratio is not above 0.25.
The figure for VSQK is not above 0.25; for MKCQ it is not above 0.25; for AWCQ it is not above 0.25.
On to HKCQ, for which the enrichment ratio is not above 0.25.
Take AKCQ: the enrichment ratio is 19.1.
On to AICQ, for which the enrichment ratio turned out to be 3.77.
For the variant TKCQ, the enrichment ratio came to 11.7.
The same measure for PWVC: not above 0.25; for AKCV: 3.07; for TKCE: 7.83.
Turning to MMCL, the enrichment ratio turned out to be 4.1.
The figure for KKCV is not above 0.25; for TKCL it is 14.6; for HKCL it is 3.32.
For TKCS, the enrichment ratio stood at 13.2.
On to GGMT, for which the enrichment ratio is not above 0.25.
On to TKCV, for which the enrichment ratio was 30.6.
Consider KKCL, for which the enrichment ratio was 1.66.
For the variant MKCL, the enrichment ratio came to 16.5.
Take TKCI: the enrichment ratio turned out to be 10.8.
For SKMP, the enrichment ratio was not above 0.25.
The same measure for GFDT: not above 0.25.
The figure for WRTW is not above 0.25.
In the case of DDAA, the enrichment ratio is not above 0.25.
The figure for ARFW is not above 0.25.
Take KKAC: the enrichment ratio was not above 0.25.
As to SIAC, the enrichment ratio was 13.
The figure for AEAC is 43.5; for NGAC it is not above 0.25; for TGAC it is 11.4.
The figure for AIAC is 19.1.
For GGAC, the enrichment ratio was not above 0.25.
In the case of SPAC, the enrichment ratio was not above 0.25.
For the variant AEYS, the enrichment ratio was determined as 1.65.
With KYAC, the enrichment ratio was not above 0.25.
Turning to AEFC, the enrichment ratio amounted to 6.7.
The figure for VHAC is not above 0.25; for MDLS it is not above 0.25.
Take WPPG: the enrichment ratio was not above 0.25.
The figure for LANA is not above 0.25.
The figure for GFDD is not above 0.25; for LCAI it is not above 0.25; for VLNL it is not above 0.25.
In the case of AAAC, the enrichment ratio was not above 0.25.
For AKAC, the enrichment ratio is 19.7.
Take ADAC: the enrichment ratio was found to be 0.792.
For the variant TIAC, the enrichment ratio was 12.1.
For WIAC, the enrichment ratio is not above 0.25.
RIAC: the enrichment ratio is not above 0.25.
Turning to MYGT, the enrichment ratio is not above 0.25.
The same measure for TEWY: 0.326.
On to MPYR, for which the enrichment ratio is not above 0.25.
Turning to TTHP, the enrichment ratio is not above 0.25.
Consider YTHQ, for which the enrichment ratio was not above 0.25.
Consider TTHQ, for which the enrichment ratio stood at 26.2.
Regarding GYMQ, the enrichment ratio was not above 0.25.
Consider YTMQ, for which the enrichment ratio worked out at 0.469.
With TTMQ, the enrichment ratio worked out at 30.4.
The same measure for TTQQ: 21.5; for ITQQ: not above 0.25.
LTQQ: the enrichment ratio was not above 0.25.
For YIIQ, the enrichment ratio was not above 0.25.
As to QERY, the enrichment ratio was not above 0.25.
The figure for QQLY is not above 0.25.
With CLCR, the enrichment ratio was not above 0.25.
Consider VMKE, for which the enrichment ratio is not above 0.25.
Regarding VTRG, the enrichment ratio was not above 0.25.
The figure for QNQF is not above 0.25; for TTPI it is 4.3.
Regarding TTLA, the enrichment ratio worked out at 16.9.
In the case of ITLT, the enrichment ratio is not above 0.25.
In the case of TTLS, the enrichment ratio came to 15.1.
Regarding TTLT, the enrichment ratio amounted to 15.8.
Turning to YTLS, the enrichment ratio was 4.88.
The figure for YTLA is 4.01; for YTLT it is not above 0.25; for CTLS it is not above 0.25.
For the variant IYDI, the enrichment ratio was not above 0.25.
In the case of EDSR, the enrichment ratio is not above 0.25.
Regarding KMPM, the enrichment ratio was not above 0.25.
On to YVSD, for which the enrichment ratio is not above 0.25.
Take RQYR: the enrichment ratio was not above 0.25.
Turning to HAKY, the enrichment ratio is not above 0.25.
For DMQN, the enrichment ratio is not above 0.25.
The same measure for MLWE: not above 0.25.
For the variant MNAQ, the enrichment ratio amounted to 11.8.
With MNNY, the enrichment ratio was determined as 15.3.
With MNHF, the enrichment ratio is 4.26.
For MNYY, the enrichment ratio is not above 0.25.
Consider TNAQ, for which the enrichment ratio worked out at 4.37.
For the variant MNYI, the enrichment ratio turned out to be 9.81.
For the variant TNAY, the enrichment ratio is 2.94.
As for MNAY, the enrichment ratio is 17.
The figure for MNHP is not above 0.25.
As to FVVQ, the enrichment ratio is not above 0.25.
The same measure for PGYA: not above 0.25; for ELDY: not above 0.25.
The same measure for TGCL: 22.4.
For the variant CSCS, the enrichment ratio was not above 0.25.
As to TSCL, the enrichment ratio came to 19.6.
In the case of SGDL, the enrichment ratio is not above 0.25.
For KSCL, the enrichment ratio is not above 0.25.
Consider SGCL, for which the enrichment ratio stood at 15.6.
The same measure for NSCL: not above 0.25; for GGCL: 8.88.
Turning to RGCL, the enrichment ratio is not above 0.25.
As for FSCL, the enrichment ratio stood at 8.2.
Regarding CSCL, the enrichment ratio is 16.1.
The figure for SGGL is 6.41; for PKNL it is not above 0.25; for TSYE it is not above 0.25.
In the case of RGSH, the enrichment ratio was not above 0.25.
Take NMFD: the enrichment ratio is not above 0.25.
IIHI: the enrichment ratio was not above 0.25.
The same measure for LILE: not above 0.25; for NHCE: not above 0.25; for NSGM: not above 0.25.
Take HPWS: the enrichment ratio was not above 0.25.
Consider YHCL, for which the enrichment ratio was not above 0.25.
